PTEN del growth: growth suppression of PTEN-null HCT116, primary screen, cell-based, CellTiter-Glo. 140,000 tested, 1.2% active. AID 827, 2007. HCT116 PTEN-null viability, 60 h; stronger effect = lower value. viability, % at 10 µM;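 active = viability at or below a set limit, 4 SD under the median of all tested compounds, cut at about 3.7% in these data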;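 also: PTEN knockout HCT116 line with beta catenin targeted HCT116 as companion control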
ROMK mod: ROMK potassium channel modulators, primary screen, cell-based, thallium flux, MLSMR library | B-score at 10 µM | 130,000 tested, 2% active | ATP-sensitive inward rectifier potassium channel 1 (Homo sapiens), P48048 | Tet-inducible ROMK, thallium flux fluorescence; actives lie on both sides | AID 1918, 2009;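 active = signal ratio slope over the read window, or its plate-corrected B-score, at least 3 SD from the plate mean, either direction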;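 also: B-score of the F/F0 ratio slope over 7 to 12 s after thallium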
p97 ATPase inh: inhibitors of human p97 ATPase, primary screen, biochemical | inhibition, % at 8 µM | 220,000 tested, 0.42% active | AID 1481, 2009 | Transitional endoplasmic reticulum ATPase (Homo sapiens), P55072 | recombinant p97 ATPase, Kinase-Glo ATP luminescence, 3 h; in the data active = inhibition above about 15%;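 also: 0% = DMSO vehicle and 100% = wells lacking enzyme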
Target sequence (P55072 whole entry, looked up): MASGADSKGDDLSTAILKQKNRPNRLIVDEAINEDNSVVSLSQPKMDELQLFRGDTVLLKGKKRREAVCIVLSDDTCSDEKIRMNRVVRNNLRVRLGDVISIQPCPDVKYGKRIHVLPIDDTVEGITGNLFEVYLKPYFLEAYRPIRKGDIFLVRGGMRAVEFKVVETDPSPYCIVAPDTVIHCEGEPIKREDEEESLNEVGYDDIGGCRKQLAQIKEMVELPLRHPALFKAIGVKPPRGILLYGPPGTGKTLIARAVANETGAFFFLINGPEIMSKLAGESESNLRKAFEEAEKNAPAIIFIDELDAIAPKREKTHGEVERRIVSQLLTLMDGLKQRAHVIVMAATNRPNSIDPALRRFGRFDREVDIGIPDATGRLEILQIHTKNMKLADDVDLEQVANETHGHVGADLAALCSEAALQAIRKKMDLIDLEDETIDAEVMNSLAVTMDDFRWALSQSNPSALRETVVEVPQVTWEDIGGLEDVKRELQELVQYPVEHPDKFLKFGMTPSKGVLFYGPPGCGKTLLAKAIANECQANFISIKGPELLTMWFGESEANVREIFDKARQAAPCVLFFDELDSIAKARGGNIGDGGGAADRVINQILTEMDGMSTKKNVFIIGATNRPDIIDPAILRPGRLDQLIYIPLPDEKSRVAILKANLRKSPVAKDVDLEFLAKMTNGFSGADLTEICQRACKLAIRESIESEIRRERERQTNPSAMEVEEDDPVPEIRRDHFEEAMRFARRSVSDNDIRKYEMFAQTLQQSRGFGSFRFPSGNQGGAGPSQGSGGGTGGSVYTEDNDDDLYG
Lmaj promast: Leishmania major promastigote growth inhibition, primary screen; Leishmania major promastigotes, resazurin fluorescence viability; inhibition, % at 10 µM; 200,000 tested, 9% active; AID 1063, 2008; in the data active = inhibition above about 50%;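 also: promastigotes grown with compound for 44 hours at 28 °C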
Insulin prom inh: inhibitors of insulin promoter-driven GFP, primary screen, imaging, TRM-6 cells (human fetal islet line), eGFP reporter, cell count. 130,000 tested, 0.9% active. reporter expression induced with tamoxifen. inhibition, % at 2 µM;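 active = inhibition above the mean plus 3 SD, with well images judged a real hit on visual review, cut at about 60% in these data, passing the limit was not always enough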
bCat KO growth: primary screen for growth suppressors in beta-catenin knockout HCT116 cells (colon tumor, human) | HCT116 beta-catenin knockout viability, CellTiter-Glo, 60 h; stronger effect = lower value | viability, % at 10 µM | 140,000 tested, 1.5% active | AID 818, 2007;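 active = viability at or under a set limit, the compound median less 4 SD, cut at about 6% in these data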;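 also: 0% = Hyamine 1622 control at 20 µM and 100% = untreated cell control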
The depositor's hits bear a star; x = no result shown. Hits are enriched below; roughly 10% of the tested compounds scored in any of these assays.

SMILES	PTEN del growth	ROMK mod	p97 ATPase inh	Lmaj promast	Insulin prom inh	bCat KO growth
CC(C)(C)NC(=O)C(c1c[nH]c2ccccc12)N(C(=O)Cn1nnc(-c2ccc(Cl)cc2)n1)c1ccccc1F (stereo unspecified)	54	-0.22	4	51*	11	63
O=C(Nc1ccc(C(=O)O)cc1)Nc1ccc(F)cc1F	x	0.0051	4	-8	9	x
CCOC(=O)c1c(C)[nH]c(C)c1C(=O)COC(=O)c1cc2ccccc2cc1O	69	x	-1	5	x	76
COCc1nnc(NC(C)=O)s1	x	-0.063	2	-3	x	x
CCn1nc(C)c(/C=N/NC(=S)Nc2ccc(Cl)cc2Cl)c1C	3.8*	1.3	2	-4	0	10
CS(=O)(=O)c1ccc(Cl)c(NC(=O)C2CC(=O)N(Cc3ccccc3)C2)c1 (stereo unspecified)	89	x	3	-5	45	92
COc1ccc(N(C(=O)CNC(=O)c2ccco2)C(C(=O)NC2CCCC2)c2ccncc2)cc1 (stereo unspecified)	x	0.0075	1	-5	x	x
CC(=O)OCC1O[C@@H](O[C@@H]2C[C@H]3C(C)(C)[C@H](OC(C)=O)CC[C@]3(C)[C@H]3CC[C@]45C[C@]4(CC[C@H]5[C@@H](C)C[C@@H](O)[C@H](O)C(C)(C)O)[C@@]32C)[C@H](O)[C@@H](O)[C@@H]1O (stereo partly specified)	1.0*	0.16	-16	11	0	1.1*
O=C(CN1CCN(Cc2ccccc2)CC1)N=Nc1c(O)[nH]c2ccccc12	76	x	5	96*	31	81
COC(=O)C1=C(C)N(c2ccccc2)C(=S)NC1c1ccccc1C(F)(F)F (stereo unspecified)	x	0.38	0	70*	9	x
CC(C)Oc1ccc(N2CC(C(=O)OCC(=O)NCc3ccccc3)CC2=O)cc1 (stereo unspecified)	85	0.56	0	-6	17	97
CCCc1nnc(NC(=O)CCC(=O)NCc2ccc(OC)cc2)s1	x	x	9	x	x	x
O=C1NC(Cc2c[nH]c3ccccc23)C(=O)N1CCOc1ccccc1 (stereo unspecified)	98	x	9	96*	-12	98
C#CC(=O)N(c1cc(OC)ccc1OC)C(C(=O)NC1CCCC1)c1cccs1 (stereo unspecified)	1.0*	x	13	101*	x	0.7*
O=C1NC(=O)/C(=C\c2ccsc2)N1	x	0.036	2	3	72*	x
COc1ccccc1N1CCN(C2=Nc3cccc4cccc2c34)CC1	x	-0.18	-10	77*	33	x
c1cncc(-c2nc(NCCCn3ccnc3)c3ccccc3n2)c1	x	-2	8	-2	67	x
N#CC1=C(N)Nc2ncnn2C1c1ccccc1 (stereo unspecified)	99	x	0	57*	26	92
O=C1C2C3C=CC(C4CC34)C2C(=O)N1/N=C/c1ccc(-c2ccc([N+](=O)[O-])cc2)o1 (stereo unspecified)	x	0.18	0	3	x	x
CCN(CC)CCNc1ncnc2c1[nH]c1ccc(OC)cc12	83	-0.92	3	25	x	78
CCS(=O)(=O)N1CCN(Cc2ccc([N+](=O)[O-])cc2)CC1	96	x	-1	-5	x	82
Cc1sc2ccccc2[n+]1CC(=O)O	x	x	-3	x	x	x
CC(=O)c1sc(NC(=O)c2ccccc2)nc1-c1ccccc1	x	0.55	1	1	28	x
CN(C)CCCN(Cc1ccccc1)C(=S)Nc1ccc(SC(F)F)cc1	x	-1.7	-1	100*	x	x
CN1C(=O)c2ccc(N3CCCC3)cc2C1=O	97	x	4	1	30	98
SMILES	PTEN del growth	ROMK mod	p97 ATPase inh	Lmaj promast	Insulin prom inh	bCat KO growth
CCc1ccc(CNCc2cccnc2)cc1	19	x	3	90*	-35	18
Cc1ccc(-c2onc3ccc(C4(C)OCCO4)cc23)cc1	102	-0.24	-2	2	x	95
N=c1c2c(n(Cc3ccc([N+](=O)[O-])cc3)c3c1CCC3)CCCC2	x	1.2	5	64*	26	x
Cc1ccc(NC(=S)N(CCC(C)C)C(C)c2ccncc2)c(Cl)c1 (stereo unspecified)	x	x	1	x	x	x
O=C(N/N=C/c1ccc([N+](=O)[O-])s1)c1ccccc1Br	1.8*	x	3	100*	-9	1.9*
Cc1cnc(C(=O)Nc2nnc(SCc3c(Cl)cccc3Cl)s2)cn1	26	-0.59	2	56*	33	20
CCOC(=O)c1c(C)[nH]c(C(=O)CSc2nccc(C)n2)c1C	101	x	-3	75*	25	93
CCc1cc(C(=O)N=Nc2c(O)[nH]c3c(Br)cc(Br)cc23)c2ccccc2n1	51	0.22	4	0	7	65
c1ccc(Nc2ccc(-n3ccnc3)nn2)cc1	x	0.66	3	-4	35	x
CC(C)(C)c1ccc(NC(=O)COc2ccc(-n3ccnc3)cc2)cc1	22	x	-2	67*	-8	12
CCOc1cc(/C=N\NC(=O)CN2CCOCC2)ccc1OCc1ccc(F)cc1	106	-0.26	-2	0	-4	103
CS(=O)(=O)N1CCC(C(=O)Nc2ccc(Cl)c(Cl)c2)CC1	x	-1.2	6	11	55	x
CCCCCCn1nc(C(=O)Nc2nc3c(s2)CCCC3)c2ccccc2c1=O	83	x	-12	50*	x	81
Cc1nc(-c2ccc(S(=O)(=O)Oc3ccc(Cl)cc3Cl)s2)cs1	x	x	8	x	x	x
CC(=O)Nc1ccccc1Nc1cc(C#N)c(C#N)cc1[N+](=O)[O-]	x	x	3	97*	25	x
COc1ccc(Nc2ncccc2C(=O)Nc2ccccc2)cc1	80	-0.14	2	28	50	100
Cn1cc([N+](=O)[O-])c(C(=O)Nc2cc(Oc3cccnc3)cc([N+](=O)[O-])c2)n1	0.3*	-0.094	-1	12	x	1.6*
COc1ccc(C(O)P(=O)(OC(C)C)OC(C)C)c(OC)c1 (stereo unspecified)	x	x	0	x	x	x
CN(CCCCCCCCC(=O)/C=N/O)Cc1ccccc1	95	-0.14	-2	87*	-30	89
Oc1ccc(/C=N/N2CCN(C3c4ccccc4-c4ccccc43)CC2)c(O)c1	x	0.33	14	-3	-25	x
CCOc1cc(CNCCCN2CCOCC2)ccc1OCC(=O)NC(C)(C)C	x	-0.0083	1	1	6	x
CC(=O)c1cnc2c(-c3cccc(Br)c3)cnn2c1C	91	0.042	5	88*	-5	82
CCCc1cc(=O)[nH]c(SCC(=O)NCCC2=CCCCC2)n1	x	-0.57	-6	-12	x	x
Cc1cc(C(C)(C)C)ccc1OCCn1ccnc1	80	-2.5	-7	62*	22	84
CCOC(=O)c1ccc(N/C=C/C(=O)C(C)(C)C)cc1	x	-0.12	-3	-1	x	x

Source: PubChem
